Sampled rows, rich in hits. Any-hit rate of the full collection: about 2.8%.
IP6K1 inhibitor = inhibitors of human IP6K1. Q92551. activity change, % (series mostly up to about 58 µM). IP6K1 kinase, ADP-Glo luminescence, 2 h; active compounds read low. actives 0.81% (n = 140,000); in the data active = activity change below about -25%
Target sequence (Q92551 whole entry, looked up): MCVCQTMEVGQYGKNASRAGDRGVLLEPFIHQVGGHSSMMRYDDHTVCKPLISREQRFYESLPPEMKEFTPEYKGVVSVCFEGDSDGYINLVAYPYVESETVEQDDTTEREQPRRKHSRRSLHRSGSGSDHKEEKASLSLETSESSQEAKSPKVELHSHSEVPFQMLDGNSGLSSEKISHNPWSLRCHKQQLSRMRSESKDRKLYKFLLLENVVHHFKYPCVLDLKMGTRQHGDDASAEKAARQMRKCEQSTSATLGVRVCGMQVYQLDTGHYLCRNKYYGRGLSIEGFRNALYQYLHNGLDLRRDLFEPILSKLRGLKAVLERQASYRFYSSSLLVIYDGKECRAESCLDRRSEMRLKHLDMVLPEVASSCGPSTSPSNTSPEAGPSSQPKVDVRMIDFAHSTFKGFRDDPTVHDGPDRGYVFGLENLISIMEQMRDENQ
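ADP-Glo luminescence measures ADP made by human IP6K1 during a 2 h RT reaction with ATP/IP6 (mix at 1.3 mM/130 uM); top library doses 57.5 and 19.1 uM final.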
KDM5B inh = blocks human KDM5B histone demethylase activity; Q9UGL1; actives 2.6% (n = 220,000); KDM5B demethylase, FDH-coupled NADH fluorescence (FDH is formaldehyde dehydrogenase); AID 1347165; Potency, µM (doses to about 57.7 µM), actives largely listed as inhibitors; active = well fitted inhibition curve with a large enough effect; inconclusive = small, poorly fitted or top-dose-only effect; inactive = no such curve, though single readings can be large or run the other way; note: nearly all actives have a fitted effect of over 70% in size
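qHTS format, multiple compound concentrations. Buffer 50 mM HEPES pH 7.5/0.01% Tween-20; 200 nM KDM5BΔAP final; 10 min compound preincubation; substrate-mix levels 12.5 µM peptide, 25 µM α-KG, 0.25 mM NAD⁺; 30 min RT; ΔRFU.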
Of the large screens only hits and unclear results are named; the others gave an inactive call.

CCN(CC)c1ccc(C(=O)NCc2nnc3c(-c4nc(C(C)C)no4)cccn23)cc1	none
Cc1ccccc1-n1cc(-c2ccnc(NC3CCN(C)CC3)n2)cn1	KDM5B inh 28µM
COc1ccc(CNS(=O)(=O)c2cc3c(cc2C)n(C)c(=O)c(=O)n3C)cc1	none
COc1ccc(CCc2nc3nccc(-c4cccs4)n3n2)cc1	none
Cc1cc(NCCc2cnccn2)nc(-c2ccccc2O)n1	none
NCc1ccc(-c2cccc(Cl)c2)cc1	none
CC(C)CN1C[C@H](COCc2ccccc2)Oc2ccncc2[S+]1(=O)[O-]	none (no result: KDM5B inh)
CCc1ccc(N(CC(=O)Nc2ccccc2C(=O)NCC2CCCO2)S(C)(=O)=O)cc1 (centres undefined)	none (no result: IP6K1 inhibitor)
Cc1cc(NC(=O)Cn2ccn3nc4c(c3c2=O)CCCC4)no1	KDM5B inh 25µM
COc1ccc(-c2cc3c(=O)n(CCNC(=O)c4ccc(OC)nc4)ccn3n2)cc1	KDM5B inh 11µM
O=[N+]([O-])c1cccc(/C=N/NC(=S)Nc2ccccc2)c1	none (no result: IP6K1 inhibitor)
CC(C)NC(=O)C[C@@H]1c2nc(NC(=O)c3ccc(C(C)(C)C)cc3)sc2C[C@@H]2[C@](C)(CO)[C@H](O)CC[C@]21C	KDM5B inh 32µM
CSCC(=O)N[C@H]1CCN2C(=O)c3cc(-c4ccc(Cl)cc4)ccc3NC(=O)[C@H]12	KDM5B inh 28.2µM
Cc1ccc(-n2ncc(C(=O)N3CCN(c4cccc(C)c4C)CC3)c2C2CCNCC2)c(C)c1	KDM5B inh inconclusive
COc1ccccc1-c1nc(C(=O)NC(C)C)n2ccncc12	KDM5B inh 40µM
COc1ccc(C(=O)NCc2nnc3ccc(-c4ccc(C)c(C)c4)nn23)cc1OC	none
Cc1ccc(Nc2ccnc(N3CCC(NC(=O)c4ccc(Cl)nc4)CC3)n2)cc1	none (no result: KDM5B inh)
Cc1ccc(-c2nc(C(=O)N3CCN(c4cc(C)ccc4C)CC3)no2)cc1	KDM5B inh inconclusive
O=C(c1cc(-c2cccc(C(F)(F)F)c2)c2nncn2n1)N1CCN(Cc2ccccc2)CC1	none (no result: KDM5B inh)
COc1cc(CNC(=O)c2cc3cn(C(C)C)cc3s2)cc(OC)c1	KDM5B inh inconclusive
CC(C)(Oc1nn(CC2CCOCC2)c2ccccc12)C(=O)NCCc1cccnc1	KDM5B inh inconclusive
Cn1c(=O)c2ccnn2c2ccc(C(=O)NCCN3CCC(N4CCCCC4)CC3)cc21	KDM5B inh 28µM
O=C(NCc1nnc2c(-c3nc(C4CC4)no3)cccn12)c1cccc(F)c1	KDM5B inh 25µM
O=S(=O)(c1ccccc1)N1CCN(c2ccc3nnc(C4CC4)n3n2)CC1	none (no result: KDM5B inh)
Cc1noc(C)c1-c1cc(-c2cccc(O)c2)cn2cncc12	KDM5B inh inconclusive
COc1ccc(-c2cn3cc(C(=O)NCc4ccccn4)nc3s2)cc1	none (no result: KDM5B inh)
CCOc1ccccc1NC(=O)c1cc2n(n1)CC(c1ccc(Cl)cc1)OC2 (centres undefined)	KDM5B inh 22.4µM
CCN(CC)S(=O)(=O)c1ccc(-c2nc(C)ccc2OC)cc1	KDM5B inh inconclusive
Cc1ccccc1C(=O)NC1CCN(c2nccc(Nc3ccccc3F)n2)CC1	none (no result: KDM5B inh)
Cc1ccc(-c2cccc(CN3CCCC3C(=O)NCc3ccc(F)cc3F)c2)cc1Cl (centres undefined)	none (no result: KDM5B inh)
COc1cccc(-c2cc3c(ccn3C)c(C(=O)NCc3c(C)cc(C)[nH]c3=O)n2)c1	KDM5B inh inconclusive
CN(C)C(=O)c1ccc2nccn2c1	KDM5B inh 126µM
O=C(NC1CCCC1)NC1CCN(c2nc3ncccc3o2)C1 (centres undefined)	none (no result: KDM5B inh)
CCN(CC)c1ccc(CNC(=O)c2ccc3c(c2)n(C)c(=O)c2ccnn23)cc1	KDM5B inh inconclusive
Cc1noc(C)c1[S+](=O)([O-])N1CCC(C(=O)N2CCC3(CC2)CC(=O)Nc2ccccc2O3)CC1	none (no result: KDM5B inh)
COC(=O)c1c(C)[nH]c(C(=O)C(C)Cl)c1C (centres undefined)	none (no result: IP6K1 inhibitor)
COc1ccc(F)cc1-c1ccc(C(=O)NCCCn2ccnc2C(C)C)cn1	KDM5B inh 28.2µM
COCCNC(=O)c1c(C)noc1-c1cc(OC)c(OC)c(OC)c1	KDM5B inh 28.2µM
CCn1ccc2sc(C)c(C(=O)NCCC(C)C)c2c1=O	none
COc1ccc(Nc2nc(-c3c(C)noc3C)cc3cc(CN(C)C)oc23)cn1	KDM5B inh inconclusive
COc1ccc(-c2cnc3[nH]cc(CC(=O)NCc4cccnc4)c3c2)cc1OC	KDM5B inh inconclusive
CN1[C@@H](CCC(=O)N2CCN(c3ccccn3)CC2)CNC(=O)[C@@H]2[C@H]1CCN2Cc1cccs1	KDM5B inh 28.2µM
COC(=O)c1cc(C#N)c(N2CC[C@H](CO)[C@@H](O)C2)nc1C	KDM5B inh 25.1µM
COc1ccc(-c2cn3c(n2)sc2cc(C(=O)NCc4cccs4)ccc23)cc1	KDM5B inh inconclusive
O=C(NCc1ccc(Cl)cc1)c1ccc2cncn2c1	KDM5B inh inconclusive
CC(C)c1ncc(-c2cc(C(=O)N(C)C(C)C)c3ccc(F)cc3n2)cn1	none
CC(=O)N1CCC(c2nnc3n2CCNC3)CC1	KDM5B inh 112µM
O=C(c1ccncc1)N1CCC(c2nnc3n2CCNC3)CC1	KDM5B inh 35µM
COCc1ccc2c(c1)c(OC(C)(C)C(=O)N1CC(O)C1)nn2CCC(C)C	KDM5B inh 35.5µM
CC(=O)NC(CO)C(=O)N1CCc2onc(-c3cccc4ccccc34)c2C1 (centres undefined)	KDM5B inh 31.6µM
O=C(C1CC1)N1CCN(Cc2ccccc2-c2ccccc2F)CC1	none (no result: KDM5B inh)
O=C(NCc1ccc(F)cc1)c1nc(-c2ccc(Cl)cc2Cl)c2ccccn12	KDM5B inh inconclusive

Bioassay records (PubChem BioAssay)
